rCAG binder: binds r(CAG) RNA repeats. r(CAG) RNA repeat, TO-PRO-1 dye displacement fluorescence. inhibition, % at 3 µM. actives 1.3% (n = 370,000). AID 651821;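 active = inhibition above the plate cutoff, the mean of all test compounds on that plate plus 3 SD, cut at about 35% in these data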;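 note: 0% = DMSO alone and 100% = 100 µM mitoxantrone as full dye displacement; higher means more dye released from RNA so lower well fluorescence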
ABCB6 inh MLPCN: human ABCB6 transporter inhibition. K562-ABCB6 porphyrin accumulation, flow cytometry, 1 h; hits give low values. actives 0.19% (n = 360,000). fluorescence ratio to DMSO, % at 10 µM. Q9NP58;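 active = fluorescence ratio to DMSO below 75%, the collection mean minus 3 SD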;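 note: signal is porphyrin accumulated inside mitochondria; 100% equals median channel fluorescence of DMSO control wells; lower ratio means ABCB6 inhibition with less porphyrin fluorescence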
Target sequence (Q9NP58 whole entry, looked up): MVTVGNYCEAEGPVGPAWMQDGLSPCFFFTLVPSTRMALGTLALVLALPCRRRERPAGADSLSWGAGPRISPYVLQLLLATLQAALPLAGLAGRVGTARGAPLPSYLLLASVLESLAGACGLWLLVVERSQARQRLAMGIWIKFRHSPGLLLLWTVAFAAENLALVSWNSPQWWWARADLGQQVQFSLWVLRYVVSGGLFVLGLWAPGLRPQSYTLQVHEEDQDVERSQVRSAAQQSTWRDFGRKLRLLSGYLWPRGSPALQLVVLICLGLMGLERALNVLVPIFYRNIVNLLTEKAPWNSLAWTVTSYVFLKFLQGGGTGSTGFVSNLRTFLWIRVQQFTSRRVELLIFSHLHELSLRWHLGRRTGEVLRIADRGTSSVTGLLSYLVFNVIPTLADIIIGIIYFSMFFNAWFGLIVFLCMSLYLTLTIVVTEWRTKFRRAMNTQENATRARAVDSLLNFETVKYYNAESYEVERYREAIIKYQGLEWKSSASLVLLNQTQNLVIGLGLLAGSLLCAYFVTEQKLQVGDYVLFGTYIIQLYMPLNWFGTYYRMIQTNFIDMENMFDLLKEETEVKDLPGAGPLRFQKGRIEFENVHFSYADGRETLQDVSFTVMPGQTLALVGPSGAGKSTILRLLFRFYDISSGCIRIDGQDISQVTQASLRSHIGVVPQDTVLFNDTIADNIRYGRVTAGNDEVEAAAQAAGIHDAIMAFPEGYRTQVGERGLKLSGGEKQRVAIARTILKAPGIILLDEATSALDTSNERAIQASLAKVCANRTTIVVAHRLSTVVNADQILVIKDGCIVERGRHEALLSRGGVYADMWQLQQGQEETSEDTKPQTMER
Exocytosis inh: lytic granule exocytosis inhibition; TALL-104 LAMP-1 surface exposure, flow cytometry; cells stimulated with thapsigargin and PMA; inhibition, % at 10 µM; actives 0.66% (n = 360,000); AID 651702;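 active = inhibition above about 55%, limit read from the data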
PG9 binder: binds the HIV-1 gp120 antibody PG9. inhibition, % at 6.7 µM. TR-FRET gp120-PG9 antibody binding. actives 0.43% (n = 360,000); in the data active = inhibition above about 8.5%
rCAG bind conf: r(CAG) RNA repeat binding, confirmation. shares compounds with rCAG binder. TO-PRO-1 dye displacement fluorescence. inhibition, % at 3 µM. actives 70% (n = 4,300). AID 652065;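 active = inhibition above a per-plate cutoff, the mean inhibition of sample wells plus 3 SD, cut at about 35% in these data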;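 note: loss of TO-PRO-1 fluorescence as compound displaces dye from 1x1 AA loop RNA; 0% = DMSO only wells and 100% = 100 µM mitoxantrone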
dCAG dye counter: DNA CAG dye complex inhibition counter-screen; shares compounds with rCAG binder; d(CAG) DNA oligo TO-PRO-1 dye displacement, fluorescence; inhibition, % at 3 µM; actives 94% (n = 4,300); AID 652068;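 active = inhibition above its plate's cutoff, the mean test-well inhibition plus 3 SD, cut at about 4.8% in these data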;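 note: 0% = DNA dye mix with DMSO and 100% = 100 µM mitoxantrone; hits displace the dye from DNA and so lower well fluorescence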
Starred values were filed as active, the others as inactive. Most compounds without a hit are left out; they make up all but 2.5% or so of the library.

Results for CC(=O)NS(=O)(=O)c1ccc(NC(=O)c2cc(-c3ccc(C)c(C)c3)nc3ccccc23)cc1 ?
rCAG binder: 76.7*; ABCB6 inh MLPCN: 98.0; Exocytosis inh: -1.3; PG9 binder: -1.4; rCAG bind conf: 70.5*; dCAG dye counter: 36.8*

How did COc1ccc(Cl)cc1C(=O)NCCc1ccc(S(=O)(=O)NC(=O)NC2CCCCC2)cc1 do in these assays?
rCAG binder: 40.9*; ABCB6 inh MLPCN: 99.0; Exocytosis inh: -0.1; PG9 binder: 0.6; rCAG bind conf: 31.0; dCAG dye counter: 8.0*

Results for CCCC(C(=O)O)n1c(O)c(C=C2N=c3ccccc3=N2)sc1=S (stereo unspecified) ?
rCAG binder: 57.8*; ABCB6 inh MLPCN: 96.0; Exocytosis inh: -1.3; PG9 binder: -2.3; rCAG bind conf: 54.3*; dCAG dye counter: 17.3*

How did COc1ccc(C(=O)NCC2CCN(C(=O)C(=O)c3cc4ccccc4o3)CC2)cc1 do in these assays?
rCAG binder: 5.0; PG9 binder: 0.5

Results for CCNC(=S)NNC(=O)c1cc(-c2ccc(OCC)cc2)nc2ccccc12 ?
rCAG binder: 42.5*; ABCB6 inh MLPCN: 102.0; Exocytosis inh: 4.6; PG9 binder: 1.3; rCAG bind conf: 48.0*; dCAG dye counter: 16.5*

Results for CC(=O)Nc1ccc(C=NNc2ccc([N+](=O)[O-])cc2S(=O)(=O)Nc2ccccc2C(=O)O)cc1 ?
rCAG binder: 57.0*; ABCB6 inh MLPCN: 100.0; Exocytosis inh: -4.6; PG9 binder: 1.7; rCAG bind conf: 88.7*; dCAG dye counter: 64.8*

Results for CCOc1cc(/C=C2\SC(=S)N(NS(=O)(=O)c3ccc(C)cc3)C2=O)ccc1O ?
rCAG binder: 69.9*; ABCB6 inh MLPCN: 97.0; Exocytosis inh: -0.6; PG9 binder: -28.9; rCAG bind conf: 49.7*; dCAG dye counter: 19.1*

How did Cc1cc(-c2n[nH]c(=S)n2-c2ccccc2)nn1C do in these assays?
rCAG binder: 2.4; ABCB6 inh MLPCN: 109.0; Exocytosis inh: -0.7; PG9 binder: -0.6

What do the screens show for `Cc1nc(NC(=O)C(C)(C)C)sc1-c1nc(N)sc1-n1cc(-c2ccccc2)nn1`?
rCAG binder: 2.6; ABCB6 inh MLPCN: 159.0; Exocytosis inh: -2.1; PG9 binder: -1.2

Results for O=C(O)Cc1ccc(N2N=C(c3ccccc3)CC2=O)cc1 ?
rCAG binder: 67.7*; ABCB6 inh MLPCN: 100.0; Exocytosis inh: -5.9; PG9 binder: -2.5; rCAG bind conf: 22.1; dCAG dye counter: 6.0*

Results for CCOC(=O)c1sc2nc3c(SCCC(=O)O)cc(C(=O)c4cc(OC)ccc4O)cn3c(=O)c2c1C ?
rCAG binder: 35.2*; ABCB6 inh MLPCN: 104.0; Exocytosis inh: -1.4; PG9 binder: -0.2; rCAG bind conf: 68.4*; dCAG dye counter: 39.3*

How did Cc1ccc(NC(=O)CN2C(=O)S/C(=C\c3cc(C)n(C)c3C)C2=O)cc1 do in these assays?
rCAG binder: 12.7; ABCB6 inh MLPCN: 100.0; Exocytosis inh: -4.0; PG9 binder: -3.8

Results for O=[N+]([O-])c1ccc(-c2nc(Nc3cccc(O)c3)c3ccccc3n2)cc1 ?
rCAG binder: 47.8*; ABCB6 inh MLPCN: 92.0; Exocytosis inh: 31.8; PG9 binder: -0.3; rCAG bind conf: 28.2; dCAG dye counter: 13.0*

How did O=C(O)C(Cc1ccccc1)NS(=O)(=O)c1ccc(Cl)cc1 (stereo unspecified) do in these assays?
rCAG binder: 1.5; ABCB6 inh MLPCN: 98.0; Exocytosis inh: 1.4; PG9 binder: 0.6

What do the screens show for `CC1=Nc2cc(C(=O)NCC3CCCO3)ccc2Sc2ccc(Br)cc21` (stereo unspecified)?
rCAG binder: -4.1; ABCB6 inh MLPCN: 94.0; Exocytosis inh: 3.8; PG9 binder: -1.4

Results for COc1cc(C2c3[nH]c4ccccc4c3CCN2Cc2cn(C)nc2C)ccc1F (stereo unspecified) ?
rCAG binder: -3.1; ABCB6 inh MLPCN: 99.0; Exocytosis inh: 0.7; PG9 binder: -0.5

Results for CCOc1ccc(-c2n[nH]c(C)c2Oc2ccccc2OC)c(O)c1 ?
rCAG binder: 6.6; ABCB6 inh MLPCN: 100.0; Exocytosis inh: 4.0; PG9 binder: -2.5

How did COc1ccc(NC(=O)c2cc(-c3ccc(F)cc3OC)n[nH]2)cc1OC do in these assays?
rCAG binder: 0.7; ABCB6 inh MLPCN: 100.0; Exocytosis inh: -5.6; PG9 binder: 1.3

Results for Cc1c(CCC(=O)N[C@@H](C)C(=O)O)c(=O)oc2c(C)c3oc4c(c3cc12)CCCC4 ?
rCAG binder: 43.2*; ABCB6 inh MLPCN: 99.0; Exocytosis inh: -12.0; PG9 binder: 0.8; rCAG bind conf: 39.5*; dCAG dye counter: 8.8*

How did CC(=O)c1c(N2CCN(c3ccccn3)CC2)nc(=S)n(-c2ccccc2)c1C do in these assays?
rCAG binder: -1.3; ABCB6 inh MLPCN: 104.0; Exocytosis inh: -1.9; PG9 binder: -1.0

What do the screens show for `CCOc1ccc(C=Nn2c(-c3cccc(OC(C)C)c3)n[nH]c2=S)cc1`?
rCAG binder: 44.3*; rCAG bind conf: 46.2*; dCAG dye counter: 11.4*

How did CC(=O)c1ccc(NC(=O)CSc2nnc(-c3ccco3)c(-c3ccco3)n2)cc1 do in these assays?
rCAG binder: 45.4*; ABCB6 inh MLPCN: 103.0; Exocytosis inh: -2.9; PG9 binder: -1.0; rCAG bind conf: 36.9*; dCAG dye counter: 15.5*

Results for O=C(NS(=O)(=O)c1ccc2ccc(S(=O)(=O)NCCSc3ccccc3)cc2c1)c1cccc2ccccc12 ?
rCAG binder: 87.9*; ABCB6 inh MLPCN: 97.0; Exocytosis inh: -1.4; PG9 binder: 1.5; rCAG bind conf: 87.9*; dCAG dye counter: 65.1*

How did S=c1[nH]nc(-c2cc(-c3ccccc3)n[nH]2)n1N=Cc1c[nH]c2ccccc12 do in these assays?
rCAG binder: 78.4*; rCAG bind conf: 65.7*; dCAG dye counter: 22.8*

What do the screens show for `CCCOc1cccc(-c2cc(C(=O)NNC(=S)NCC)c3ccccc3n2)c1`?
rCAG binder: 57.6*; ABCB6 inh MLPCN: 88.0; Exocytosis inh: -2.0; PG9 binder: -2.2; rCAG bind conf: 56.0*; dCAG dye counter: 19.7*

Results for CCCC[C@@H]1C(=O)N2N=C(c3ccccc3)c3ccccc3[C@H]2N2N=C(c3ccccc3)c3ccccc3[C@@H]12 ?
rCAG binder: 9.0

Results for CN(C)c1ccc(-c2nn3c(-c4ccco4)nnc3s2)cc1 ?
rCAG binder: 9.8

How did Cn1c(=O)c2c(ncn2CC(O)CNc2ccc(F)cc2)n(C)c1=O (stereo unspecified) do in these assays?
rCAG binder: 0.1; ABCB6 inh MLPCN: 97.0; Exocytosis inh: 1.0; PG9 binder: 0.3

Source: PubChem
